Data from the supplement of paper PMC12669032.
“And” between values parts separate entries of the source, which are not always exact repeats. Equal values may be shown once. Unmarked numbers belong to inactive results.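 How the source made its calls: active = AUC reduced over 20% with Padj below 0.05 in at least 2 of 3 replicates; inactive = otherwise.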

Test system: Lactobacillus gasseri
Assay: growth AUC relative to DMSO control (median of replicates) (fraction); higher = more growth (less inhibition), active = hit call of the paper
Details: 20 µM; 24 h
In short: (§1)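 OD600 was recorded every hour for 24 h in anaerobic monocultures of gut bacteria kept at 37 °C in mGAM, seeded at OD600 0.05 and given 20 µM compound in 1% DMSO. The area under each growth curve was scaled to the plate median of solvent-only wells, or to row and column medians for the industrial chemical plate. Before this step, the minimum OD was set to 0. Reported values are medians of three biological replicates run on separate days.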

| SMILES | growth AUC |
| --- | --- |
| Cc1cccc(C)c1N | 1.02 |
| C=CCOC(=O)C(C)(C)OC(=O)c1cc(-n2c(=O)cc(C(F)(F)F)n(C)c2=O)ccc1Cl | 0.871 |
| CCOP(=O)(NC(C)C)Oc1ccc(S(C)(=O)=O)c(C)c1 (stereo not drawn) | 0.993 |
| Cc1cc(OC(=O)N(C)C)nn1C(=O)N(C)C | 0.992 |
| CCCCCCCCSC(=O)Oc1cc(Cl)nnc1-c1ccccc1 | 1.02 |
| CC1(C(=O)Nc2ccc(O)c(Cl)c2Cl)CCCCC1 | 1.03 |
| CC(Oc1ccc(Oc2ccc(Cl)cc2Cl)cc1)C(=O)O (racemic) | 1.16 |
| C[Si](Cn1cncn1)(c1ccc(F)cc1)c1ccc(F)cc1 | 1.04 |
| CN(C)C1CSSSC1.O=C(O)C(=O)O | 1.03 |
| COP(=S)(OC)SCn1nnc2ccccc2c1=O | 0.929 |
| CCSC(=O)N1CCCCCC1 | 1.06 |
| O=C(O)c1c(Cl)ccc2cc(Cl)cnc12 | 1.07 |
| CCCSP(=S)(OCC)Oc1ccc(SC)cc1 (stereo not drawn) | 0.946 |
| Cc1cc(C(F)(C(F)(F)F)C(F)(F)F)ccc1NC(=O)c1cccc(I)c1C(=O)NC(C)(C)CS(C)(=O)=O | 3.03 |
| Cc1cc(Cl)ccc1O | 0.979 |
| COc1cc(OC)nc(NC(=O)NS(=O)(=O)c2ncccc2C(=O)N(C)C)n1 | 0.93 |
| Cc1cccc2sc3nncn3c12 | 1.05 |
| CCC(C)c1cc([N+](=O)[O-])cc([N+](=O)[O-])c1O (stereo not drawn) | 0.959 |
| CCOP(=S)(OCC)SCSC(C)(C)C | 0.909 |
| CCNc1nc(Cl)nc(NC(C)(C)C#N)n1 | 1.19 |

| SMILES | growth AUC |
| --- | --- |
| Cc1ccccc1C(=O)Nc1cccc(OC(C)C)c1 | 1.06 |
| N#CN=C1SCCN1Cc1ccc(Cl)nc1 | 1.03 |
| COP(=O)(OC)Oc1ccc(S(C)=O)c(C)c1 (stereo not drawn) | 1.13 |
| COCC(=O)N(c1c(C)cccc1C)[C@H](C)C(=O)OC | 0.957 |
| CC(=NC#N)N(C)Cc1ccc(Cl)nc1 | 0.985 and 1.03 |
| CC1(C)C(C(=O)OC(C#N)c2cccc(Oc3ccccc3)c2)C1(C)C (stereo not drawn) | 0.909 |
| CNC(=O)Oc1cc(C)c(N(C)C)c(C)c1 | 0.998 |
| CN(C)C(=S)SSC(=S)N(C)C | 0.875 |
| CCOP(=S)(OCC)SCn1nnc2ccccc2c1=O | 1.01 |
| [CH3][Hg][Cl] | 0.99 |
| CCCCc1c(C)nc(NCC)nc1OS(=O)(=O)N(C)C | 0.931 |
| CC1(C)[C@H](/C=C(\Cl)C(F)(F)F)[C@@H]1C(=O)O[C@@H](C#N)c1cccc(Oc2ccccc2)c1 | 0.853 |
| CCCN(CCOc1c(Cl)cc(Cl)cc1Cl)C(=O)n1ccnc1 | 1.11 |
| CCOP(=S)(OCC)Oc1cc(Cl)c(Br)cc1Cl | 0.868 |
| C/C(=N\NC(=O)Nc1cc(F)cc(F)c1)c1ncccc1C(=O)[O-].[Na+] | 0.796 |
| C1=Cc2cccc3cccc1c23 | 0.975 |
| CCc1ccc(C(=O)NN(C(=O)c2cc(C)cc(C)c2)C(C)(C)C)cc1 | 0.98 |
| C#CCOc1ccc(CCNC(=O)C(OCC#C)c2ccc(Cl)cc2)cc1OC (stereo not drawn) | 0.926 |
| COC(=O)c1ccccc1S(=O)(=O)NC(=O)Nc1nc(C)nc(OC)n1 | 0.934 |

Test system: Lactobacillus paracasei
Assay: as above
Details: 20 µM; 24 h
In short: as §1

| SMILES | growth AUC |
| --- | --- |
| Cc1cccc(C)c1N | 0.936 |
| C=CCOC(=O)C(C)(C)OC(=O)c1cc(-n2c(=O)cc(C(F)(F)F)n(C)c2=O)ccc1Cl | 1.01 |
| CCOP(=O)(NC(C)C)Oc1ccc(S(C)(=O)=O)c(C)c1 (stereo not drawn) | 1.03 |
| Cc1cc(OC(=O)N(C)C)nn1C(=O)N(C)C | 0.963 |
| CCCCCCCCSC(=O)Oc1cc(Cl)nnc1-c1ccccc1 | 1.04 |
| CC1(C(=O)Nc2ccc(O)c(Cl)c2Cl)CCCCC1 | 0.949 |
| CC(Oc1ccc(Oc2ccc(Cl)cc2Cl)cc1)C(=O)O (racemic) | 0.999 |
| C[Si](Cn1cncn1)(c1ccc(F)cc1)c1ccc(F)cc1 | 0.925 |
| CN(C)C1CSSSC1.O=C(O)C(=O)O | 0.972 |
| COP(=S)(OC)SCn1nnc2ccccc2c1=O | 0.968 |
| CCSC(=O)N1CCCCCC1 | 0.954 |
| O=C(O)c1c(Cl)ccc2cc(Cl)cnc12 | 0.934 |
| CCCSP(=S)(OCC)Oc1ccc(SC)cc1 (stereo not drawn) | 1.02 |
| Cc1cc(C(F)(C(F)(F)F)C(F)(F)F)ccc1NC(=O)c1cccc(I)c1C(=O)NC(C)(C)CS(C)(=O)=O | 1.48 |
| Cc1cc(Cl)ccc1O | 0.873 |
| COc1cc(OC)nc(NC(=O)NS(=O)(=O)c2ncccc2C(=O)N(C)C)n1 | 0.889 |
| Cc1cccc2sc3nncn3c12 | 0.957 |
| CCC(C)c1cc([N+](=O)[O-])cc([N+](=O)[O-])c1O (stereo not drawn) | 0.925 |
| CCOP(=S)(OCC)SCSC(C)(C)C | 1.03 |
| CCNc1nc(Cl)nc(NC(C)(C)C#N)n1 | 0.968 |

| SMILES | growth AUC |
| --- | --- |
| Cc1ccccc1C(=O)Nc1cccc(OC(C)C)c1 | 1.01 |
| N#CN=C1SCCN1Cc1ccc(Cl)nc1 | 0.963 |
| COP(=O)(OC)Oc1ccc(S(C)=O)c(C)c1 (stereo not drawn) | 0.975 |
| COCC(=O)N(c1c(C)cccc1C)[C@H](C)C(=O)OC | 1 |
| CC(=NC#N)N(C)Cc1ccc(Cl)nc1 | 1.03 and 0.987 |
| CC1(C)C(C(=O)OC(C#N)c2cccc(Oc3ccccc3)c2)C1(C)C (stereo not drawn) | 1.04 |
| CNC(=O)Oc1cc(C)c(N(C)C)c(C)c1 | 0.953 |
| CN(C)C(=S)SSC(=S)N(C)C | 1.02 |
| CCOP(=S)(OCC)SCn1nnc2ccccc2c1=O | 1.05 |
| [CH3][Hg][Cl] | 1.04 |
| CCCCc1c(C)nc(NCC)nc1OS(=O)(=O)N(C)C | 0.987 |
| CC1(C)[C@H](/C=C(\Cl)C(F)(F)F)[C@@H]1C(=O)O[C@@H](C#N)c1cccc(Oc2ccccc2)c1 | 0.996 |
| CCCN(CCOc1c(Cl)cc(Cl)cc1Cl)C(=O)n1ccnc1 | 1.17 |
| CCOP(=S)(OCC)Oc1cc(Cl)c(Br)cc1Cl | 1 |
| C/C(=N\NC(=O)Nc1cc(F)cc(F)c1)c1ncccc1C(=O)[O-].[Na+] | 0.975 |
| C1=Cc2cccc3cccc1c23 | 1.04 |
| CCc1ccc(C(=O)NN(C(=O)c2cc(C)cc(C)c2)C(C)(C)C)cc1 | 1.04 |
| C#CCOc1ccc(CCNC(=O)C(OCC#C)c2ccc(Cl)cc2)cc1OC (stereo not drawn) | 0.98 |
| COC(=O)c1ccccc1S(=O)(=O)NC(=O)Nc1nc(C)nc(OC)n1 | 0.933 |
